# A selection: hits, their analogues and other compounds. The true share with any hit is near 7.3%.
# KinaseGlo FLuc: Counterscreen for Luciferase (Kinase-Glo TM) Inhibition; Luciferin 4-monooxygenase (Photuris pensylvanica), Q27757; Kinase-Glo luciferase, ATP luminescence, 8 min; Potency, µM (titrated, usually from 38.3 µM), for the others: at the highest dose activity change, negative = inhibition, hits mostly inhibitors; hit rate 0.28% among 200,000; note: % is set by controls: 0 for no effect and ±100 for the full control effect; nearly all actives have a fitted effect of over 60% in size
#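 Kinase-Glo luciferase light output from ATP and luciferin was measured with 10 uM ATP, within the enzyme's linear range. Buffer: 50 mM imidazole pH 7.2, 50 mM KCl, 7 mM MgCl2, 0.01% Tween 20, 0.05% BSA; luminescence read after 8 min at ambient temperature.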
# ELG1 genotox: qHTS screen for small molecules that induce genotoxicity in human embryonic kidney (HEK293T) cells expressing luciferase-tagged ELG1; HEK293T ELG1-luciferase reporter, luminescence, 16 h; Potency, µM (titrated, usually from 46 µM), for the others: top-dose activity change, positive = activation, hits mostly activators; hit rate 1.3% among 330,000; note: % of control where 0% means no effect; nearly all actives have a fitted effect of over 60% in size
#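 Genotoxicity was scored as increased ELG1-luciferase reporter signal, measured by ONE-Glo luminescence (30 min, room temperature). Compound or vehicle exposure of the HEK293T reporter cells lasted 16 hr at 37°C.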
# NPC1 prom act: qHTS Assay for NPC1 Promoter Activators; Huh7 NPC1 promoter luciferase reporter, 24 h; Potency, µM (top dose mostly 9.22 µM), inactives show top-dose activation, hits mostly activators; hit rate 2.4% among 320,000; AID 485313, 2010; note: % of control where 0% means no effect; nearly all actives have a fitted effect of over 60% in size
#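 Stably transfected Huh7 (NPC1 promoter→luciferase), 1500 cells/well in Opti-MEM + 10% FBS, 2 h settle, then compound 24 h at 37 °C. Luminescence after 10 min with Amplite reagent.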
# FLuc modulator: qHTS profiling assay for firefly luciferase inhibitor/activator using purifed enzyme and Km concentrations of substrates (counterscreen for miR-21 project). Luciferin 4-monooxygenase (Photinus pyralis), P08659. purified FLuc, Km substrates, luminescence inhibition. Potency, µM (top dose mostly 57.5 µM), without a hit: top-dose activity change, negative = inhibition, actives largely listed as inhibitors. hit rate 6.9% among 360,000. AID 588342, 2011;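 note: plate controls were vehicle for no effect and reference inhibitor for full effect; nearly all actives have a fitted effect of over 55% in size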
# Target sequence (P08659 whole entry, looked up): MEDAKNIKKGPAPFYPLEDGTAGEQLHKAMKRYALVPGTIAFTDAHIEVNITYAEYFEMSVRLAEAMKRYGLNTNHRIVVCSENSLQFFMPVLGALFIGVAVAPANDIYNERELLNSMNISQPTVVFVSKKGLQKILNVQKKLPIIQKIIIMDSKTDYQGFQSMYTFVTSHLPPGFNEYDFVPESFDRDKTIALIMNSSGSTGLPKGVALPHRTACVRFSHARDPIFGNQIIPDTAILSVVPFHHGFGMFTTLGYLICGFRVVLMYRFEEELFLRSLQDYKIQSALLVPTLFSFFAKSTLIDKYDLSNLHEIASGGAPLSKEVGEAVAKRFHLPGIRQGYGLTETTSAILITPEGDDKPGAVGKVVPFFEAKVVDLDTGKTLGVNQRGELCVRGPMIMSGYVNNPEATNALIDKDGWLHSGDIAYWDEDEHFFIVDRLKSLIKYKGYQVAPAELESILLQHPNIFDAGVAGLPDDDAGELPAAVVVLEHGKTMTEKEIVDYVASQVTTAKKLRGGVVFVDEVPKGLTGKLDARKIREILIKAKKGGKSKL
#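 Purified P. pyralis luciferase (10nM final) with 10uM D-luciferin and 10uM ATP (Km levels) in 50mM Tris acetate pH 7.5, 10mM Mg acetate, 0.01% Tween-20, 0.05% BSA; qHTS 6-point titration, ~60 µM downward; luminescence read.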
# Rab9 promoter act: qHTS Assay for Rab9 Promoter Activators | Huh7 Rab9 promoter-luciferase reporter, luminescence, 24 h | Potency, µM (titrated, usually from 9.22 µM), for the others: top-dose activation, negative = inhibition, actives largely listed as activators | hit rate 2.8% among 320,000 | AID 485297, 2010; note: % of control where 0% means no effect; nearly all actives have a fitted effect of over 60% in size
#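 Huh7 reporter line, Rab9 promoter upstream of luciferase. Compound exposure 24 h at 37 °C in reduced-serum medium with 10% FBS. Read-out: luminescence.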
# SMN2 splice up: qHTS Assay for Enhancers of SMN2 Splice Variant Expression. HEK293 SMN2-luciferase splicing reporter, luminescence, 30-36 h. Potency, µM (highest dose often 46.1 µM), for the others: at the top dose activity change, positive = activation, usual class: activators. AID 1458, 2008. hit rate 2.8% among 210,000; note: % of control where 0% means no effect; nearly all actives have a fitted effect of over 55% in size
#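 HEK293 cells carry an SMN2 minigene-luciferase reporter in which exon 7 inclusion puts luciferase in frame. Cells were seeded at 2000 cells/well, attached for 10-12 hours, then exposed to compounds for 30-36 hours at 37C before ONE-Glo luminescence.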
# * = called active by the depositor; u = inconclusive; x = no result given; [ ] = remark or other dose. Calls come from the whole dose curve; as a rule, active = well fitted curve in the direction sought with a large enough effect; inconclusive = small, poorly fitted or top-dose-only effect, or another doubt; inactive = no such curve, though single readings can be large; an effect the other way counts as inactive or inconclusive. Potency is the fitted concentration of half-maximal effect.
SMILES,KinaseGlo FLuc,ELG1 genotox,NPC1 prom act,FLuc modulator,Rab9 promoter act,SMN2 splice up
COc1ccccc1NC(=O)CSc1nnc(NC(=O)NC2CCCCC2)s1,x,x,x,2.4µM*,x,x
O=C(O)/C=C/C(=O)c1ccc(O)cc1,x,0%,-4%,-1%,1%,x
O=C(NCc1ccc(F)cc1)c1ccc2c(Cl)c3c(nc2c1)CCCC3,x,x,x,-2%,x,-15%
Cc1cc(NC(=O)c2noc3c2CCCCC3)nn1Cc1ccc(Cl)cc1,5%,0%,-4%,13µM*,-3%,-34%
Cn1nnc(NC(=O)c2ccc(C(C)(C)C)cc2)n1,-8%,u,3.2µM*,3.4µM*,1.6µM*,22µM*
CCc1ccc(NC(=O)COc2ccc3c(c2)OCO3)cc1,x,u,27%,27µM*,14%,x
C=C(C)Cn1c(SCC(=O)c2ccccc2)nc2sc3c(c2c1=O)CCCC3,x,x,x,-1%,x,5.6µM*
Cc1oc2ccc(O)cc2c1C(=O)c1ccc([N+](=O)[O-])cc1,3%,-6%,0%,2%,-1%,-17%
O=C(NCCn1cc(SCc2ccc(F)cc2)c2ccccc21)c1cccs1,x,x,x,-10%,x,-34%
COC(=O)N/N=C\c1ccc(OC/C=C/c2ccccc2)c(OC)c1,x,2%,-1%,-2%,1%,x
CNC(=O)c1ccc(-c2ccccc2)s1,-1%,u,u,13µM*,u,7%
COc1cc(/C=C(\C#N)C(=O)Nc2ccccn2)ccc1O,x,u,-3%,11µM*,-2%,x
Cc1cccc(C(=O)NCc2cn3cccc(C)c3n2)c1,x,x,x,2%,x,x
O=C(N/N=C/c1ccc[nH]1)c1ccc2c(c1)OCO2,-11%,u,-5%,13µM*,12%,u
COc1cc(/C=N/N=C2/C(=O)Nc3ccccc32)ccc1O,-14%,u,21%,6.7µM*,-1%,-10%[1.84 µM]
COc1cccc(NC(=O)Nc2cccn(Cc3ccccc3)c2=O)c1,-2%,-5%,3%,17µM*,0%,-28%
Nc1ncnc(N)c1N=Nc1ccccc1,x,-14%,20%,-6%,0%,x
Cc1c(-c2cccc(NC(=O)Nc3ccccc3)c2)nc2ncccn12,x,x,x,19µM*,x,x
Cc1nc(SCC(=O)Nc2ccccc2C)cc(-c2ccccc2)n1,x,x,x,-6%,x,x
COc1ccc(C(=O)Nc2ccccc2C(=O)N/N=C/c2ccncc2)cc1OC,x,-4%,2µM*,0.24µM*,u,x
Cc1ccc(SC(C)c2nc(-c3ccncc3)no2)cc1 (stereo not drawn),1%,23%,1%,-3%,-5%,-45%
CSc1cccc(-n2nnc(-c3nsc(NC(=O)c4cccs4)n3)c2C)c1,x,x,x,2.7µM*,x,x
CC(C)(C)c1ccc(OC(=O)N2CCOCC2)cc1,x,u,4%,15µM*,u,x
Cc1ccc(C(=O)Nc2nc3ccccc3c(=O)s2)cc1,-3%,u,u,0.76µM*,1.3µM*,u
CCOC(=O)c1cc(-c2ccccc2)n(CCCC(=O)Nc2cccc(Cl)c2C)c1C,x,x,x,0%,x,x
CCn1c(C)nc2cc(-c3nc4n(n3)Cc3ccccc3-4)ccc21,2.2µM*,-19%,-48%,0.024µM*,-43%,-65%
COc1ccc(OC)c2sc(NC(=O)c3ccc(S(=O)(=O)N4CCCC4)cc3)nc12,x,x,x,-1%,x,x
Cn1ccc2cc(-c3ccc4ncnc(NCc5cccnc5)c4c3)ccc21,x,x,-3%,19µM*,-2%,x
CN(C)C(=O)c1ccc(NC(=O)Cn2nnnc2-c2ccccc2F)cc1,x,x,x,4%,x,-6%
Clc1ccc(/C=N/c2c(-c3ccco3)nc3ccccn23)cc1,u,u,28%,15µM*,u,-7%

# Compound activity as filed in PubChem BioAssay.
